# Source: PubChem
# An excerpt weighted towards active compounds, which were near 0.95% of everything screened.
# Rhodamine autofl = compound autofluorescence in rhodamine spectral region | actives 0.05% (n = 59,000) | Rhodamine-region fluorescence, 547/598 nm, Tris buffer; stronger effect = higher value | AID 594 | max dye-equivalent concentration, M; in the data active means max dye-equivalent concentration above about 11 nM; inconclusive means between about 1.1 nM and that limit
#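 qHTS spectral profiling of compounds without any target or enzyme present, in pH 8.0 Tris buffer; plates were read after a 15-minute room-temperature incubation using the rhodamine-region filter set.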
# A488 autofl = A488 region autofluorescence; compound autofluorescence, A488 spectral region, dye equivalency; Compound Type: qHTS ECL - MLSMR; actives 0.1% (n = 59,000); max dye equivalency, M
#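 Compound autofluorescence was read in 100 mM Tris pH 8.0 after 15 min at room temperature, ex 480 nm/em 540 nm. Intensities were converted to A488 dye-equivalent concentration using an on-plate six-point A488 standard curve.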
# A647 fluor = A647 region autofluorescence | 59,000 tested, under 10 active | max dye-equivalent concentration, M | Compound fluorescence, A647 channel (570/671 nm), Tris buffer;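 further: values scaled relative to a standard on each plate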
#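 Fluorescence read (570 nm ex, 671 nm em) after 15 min RT incubation of compounds in 100 mM Tris buffer, pH 8.0; values expressed as dye-equivalent concentration against a six-point A647 standard series on each plate.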
# Fluorescein fluor = compound autofluorescence in fluorescein spectral region; Compound autofluorescence, 480/540 nm, fluorescein-equivalent; stronger effect = higher value; max fluorescein-equivalent concentration, M; actives 0.91% (n = 59,000); AID 593; in the data active means max fluorescein-equivalent concentration above about 10 nM; inconclusive means between about 1.1 nM and that limit
#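 Normalized response (dye-equivalent concentration) derives from comparing each well's 540 nm emission, under 480 nm excitation, with plate-resident fluorescein standards. Compounds were held in 100 mM Tris, pH 8.0, for 15 min at room temperature.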
# Texas Red fluor = Texas Red region autofluorescence. Compound fluorescence, Texas Red channel, 547/618 nm; stronger effect = higher value. max dye-equivalent concentration, M. actives 0.06% (n = 59,000). AID 587; in the data active means max dye-equivalent concentration above about 10 nM; inconclusive means between about 1.1 nM and that limit
#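 Compound titrations in 100 mM Tris pH 8.0 were incubated 15 min at room temperature and read at 547 nm excitation / 618 nm emission. Texas Red six-point standard curve on each plate converted fluorescence to dye-equivalent concentration.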
# Resorufin autofl = compounds fluorescent in resorufin spectral region. actives 0.04% (n = 59,000). Compound fluorescence, resorufin region 547/598 nm, buffer; stronger effect = higher value. max dye-equivalent concentration, M. AID 588
#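 Read-out: intrinsic compound fluorescence at ex 547/em 598 nm after 15 min at RT in pH 8.0 Tris (100 mM). Values expressed as resorufin-equivalent concentration from per-plate standard series.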
# * = called active by the depositor; i = inactive; ? = inconclusive. Unless noted, how the calls were made is not given here.
SMILES,Rhodamine autofl,A488 autofl,A647 fluor,Fluorescein fluor,Texas Red fluor,Resorufin autofl
COc1cc2ccccc2c2cc([N+](=O)[O-])oc12,i,?,1e-09,3.99e-08M*,i,i
NC(=NCCC[C@@H](N)C(=O)O)N[N+](=O)[O-],i,i,1.44e-08,?,?,i
O=c1[nH]c(=O)n(-c2ccc(F)cc2)c(O)c1C=Nc1ccccc1N1CCCC1,i,?,1.45e-08,3.96e-08M*,i,i
O=c1ccc2cc(O[C@@H]3O[C@@H](CO)[C@@H](O)[C@@H](O)[C@H]3O)c(O)cc2o1,i,i,2.45e-08,i,i,i
N#CS.N=C=S.N=C=S.[Cu].[NH2-].[NH2-].[NH2-].[NH2-].c1ccc2ncccc2c1,i,i,6.39e-08,?,i,i
O=c1cccc2n1C[C@H]1C[C@@H]2CN(CCO)C1,i,i,2.6e-09,i,i,i
CC(C)(C)OC(=O)c1c(N)n(Cc2ccco2)c2nc3ccccc3nc12,i,i,1.05e-08,2.84e-08M*,i,i
CCN(CC)c1ccc(N=Cc2c(O)n(CCC3=CCCCC3)c(=O)[nH]c2=O)cc1,i,?,3.5e-09,9.26e-08M*,i,i
C=CCCN1C[C@@H]2C[C@H](C1)c1cccc(=O)n1C2,i,i,1e-09,i,i,i
Nc1c(C(=O)NCCc2ccccc2)c2nc3ccccc3nc2n1CCN1CCOCC1,i,i,3.59e-08,?,i,i
CN1C(=O)C(Cc2c[nH]c3ccccc23)C(=O)N(C)C1=O,1.38e-08M*,?,3.73e-08,3.36e-08M*,?,1.03e-08M*
C=CCn1c(O)c(C=Nc2ccc(N(CC)CC)cc2)c(=O)[nH]c1=O,i,i,1e-09,1.41e-08M*,i,i
CCN(CC)C(=O)N[C@H]1C=C2c3cccc4[nH]cc(c34)C[C@@H]2N(C)C1,i,?,2.3e-09,4.97e-08M*,?,i
COC1=C[C@H]2[C@@H]3Cc4ccc(OC)c(O)c4[C@@]2(CCN3C)CC1=O,i,i,1.68e-08,i,i,i
CC[C@H](CO)NC(=O)[C@@H]1C=C2c3cccc4c3c(cn4C)C[C@@H]2N(C)C1,i,i,1.8e-09,1.5e-08M*,i,i
Nc1c(C(=O)NCCN2CCOCC2)c2nc3ccccc3nc2n1Cc1ccco1,i,i,3.95e-08,1.87e-08M*,i,i
NC(N)=Nc1ccc2[nH]c3c(c2c1)C[C@]1(O)[C@@H]2Cc4ccc(O)c5c4[C@]1(CCN2CC1CC1)[C@H]3O5,i,i,4.26e-08,?,i,i
C=CCn1c(O)c(C=NCCN(C)C)c(=O)[nH]c1=O,i,i,1e-09,?,i,i
C=C(C)[C@H]1Cc2c(ccc3c2O[C@H]2COc4cc(OC)c(OC)cc4[C@@H]2C3=O)O1,i,i,1.3e-09,?,i,i
O=c1[nH]c(=O)n(CCC2=CCCCC2)c(O)c1C=NCCN1CCNCC1,i,i,1.71e-08,i,i,i
C[C@@H]1[C@H]2C=C[C@@H]1[C@@H](c1c3ccc(=O)c(O)c-3oc3c(O)c(O)ccc13)[C@@H]2C(=O)O,i,i,5.14e-08,?,i,i
COc1cc(C=C(C#N)C#N)cc(O)c1O,i,i,3.75e-08,2.52e-08M*,i,i
CC(C)n1cc2c3c(cccc31)[C@@H]1C[C@H](C(=O)O[C@@H](C)[C@H](C)O)CN(C)[C@H]1C2,i,i,1e-09,1.07e-08M*,i,i
COCCNC(=O)c1c(NC(=O)c2ccco2)n(Cc2ccccc2)c2nc3ccccc3nc12,i,i,1.9e-09,1.08e-08M*,i,i
CCOC(=O)c1c(N)n(CCN2CCCCC2)c2nc3ccccc3nc12,i,i,1e-09,i,i,i
CN(C)c1ccc(N=Cc2c(O)n(CCC3=CCCCC3)c(=O)[nH]c2=O)cc1,i,i,1e-09,1.35e-08M*,?,i
Cc1ccc(-n2c(O)c(C=Nc3ccccc3N)c(=O)[nH]c2=O)cc1C,i,i,3.18e-08,?,i,i
